From PubChem BioAssay (NCATS) come the findings set out here.

Records with an inconclusive call do not appear. The source made the active and inactive calls. Unless noted, calls come from the whole dose curve; as a rule, active = well fitted curve in the direction sought with a large enough effect; inconclusive = small, poorly fitted or top-dose-only effect, or another doubt; inactive = no such curve, though single readings can be large; an effect the other way counts as inactive or inconclusive.

Test [1] can be described thus: qHTS to identify inhibitors of the type 1 interferon - major histocompatibility complex class I in skeletal muscle: primary screen against the NCATS Mechanism Interrogation Plate v5.0 (MIPE) Libary (AID 1347411).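 For activity change, negative = inhibition: plate controls were vehicle for no effect and reference inhibitor for full effect.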 Note: nearly all actives have a fitted effect of over 65% in size. Note: potency is the fitted concentration of half-maximal effect. In a few lines:
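HLA-B HiBit myoblasts, dexamethasone-free medium + 4 ng/ml IFN-b, 24 h compound, 11-pt 1:3 from 46 uM final. Readout: Nano-Glo HiBiT lytic luminescence after 10 min lysis, RT.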

The target in test [2] is Calcium and integrin-binding protein 1 (Homo sapiens) (UniProt Q99828). As to the kind of experiment: Primary qHTS for Identification of Calcium Integrin Binding Protein 1 (CIB1) Competitor (AID 1508620).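 Note: GST tagged CIB1 binding a fluorescein labelled alphaIIb integrin peptide tracer; top concentration of the series differs between compounds; % is set by controls: 0 for no effect and ±100 for the full control effect.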 In a few lines:
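Fluorescence polarization competition: GST-tagged CIB1 (1 uM final) preincubated with compound 15 min at room temperature, then FITC-labelled alphaIIb peptide (100 nM final) added. After 15 min at room temperature, polarization read at Ex 480/Em 540.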

Test [3] in a line: Primary qHTS for small molecule stabilizers of the endoplasmic reticulum resident proteome: Secreted ER Calcium Modulated Protein (SERCaMP) assay (AID 1508630). Note: % is set by controls: 0 for no effect and ±100 for the full control effect. In a few lines:
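The SH-SY5Y reporter protocol was run at 3 concentrations up to 38.3 uM (primary) or 11 concentrations (follow-up): 16 h compound, 100 nM thapsigargin for 4 h, then extracellular luciferase luminescence.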

Test [4] concerns the target Cytochrome P450 2D6 (Homo sapiens) (UniProt P10635). As to the kind of experiment: Cytochrome P450 family 2 subfamily D member 6 (CYP2D6) small molecule antagonists: luciferase biochemical (cell-free) qHTS assay (AID 1645840; active = well fitted curve in the direction sought with a large enough effect in the repeat runs; an effect the other way counts as inactive or inconclusive; note: nearly all actives have a fitted effect of over 55% in size; note: potency is the fitted concentration of half-maximal effect; for activity change, negative = inhibition: % is set by controls: 0 for no effect and ±100 for the full control effect). In outline:
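P450-Glo CYP2D6 system: proluciferin substrate converted by enzyme to luciferin, read by luminescence proportional to activity. Enzyme-substrate mix with compound 10 min at room temperature, then NADPH regeneration 1 h before detection reagent.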

Test [5] concerns the target Cytochrome P450 2C9 (Homo sapiens) (UniProt P11712). Nature of the test: Cytochrome P450 family 2 subfamily C member 9 (CYP2C9) small molecule antagonists: luciferase biochemical (cell-free) qHTS assay (AID 1645842; active = well fitted curve in the direction sought with a large enough effect in the repeat runs; an effect the other way counts as inactive or inconclusive; note: nearly all actives have a fitted effect of over 55% in size; note: potency is the fitted concentration of half-maximal effect). In outline:
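P450-Glo CYP2C9 system: proluciferin substrate with enzyme in mix containing 0.4% BSA, 10 min at room temperature, then NADPH regeneration solution added and incubated 1 h at 37C. Detection reagent stopped reaction; luminescence read after 20 min as RLU.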

A short description of test [6]: Primary qHTS for inhibitors of nuclear receptor binding SET domain protein 2 (NSD2) in an isogenic RCH-ACV NSD2 p.E1099K mutant (9B) (AID 1645876). Note: nearly all actives have a fitted effect of over 70% in size. Note: potency is the fitted concentration of half-maximal effect.
Test [7] is described as follows: Primary qHTS for inhibitors of nuclear receptor binding SET domain protein 2 (NSD2) in an RCH-ACV wild type WT cells (2C) (AID 1645877). Note: nearly all actives have a fitted effect of over 70% in size. Note: potency is the fitted concentration of half-maximal effect.
Test [8] addresses Catechol O-methyltransferase (Homo sapiens) (UniProt P21964). As to the kind of experiment: Confirmatory Screen for Target Class Profiling of Small Molecule Inhibitors of Methyltransferases (AID 1745852). For activity change, negative = inhibition: % is set by controls: 0 for no effect and ±100 for the full control effect. As to conditions: MTase-Glo luminescence, SAH detection, recombinant enzyme; measured here: COMT max response; stronger effect = lower value.
Test [9] concerns the target Guanidinoacetate N-methyltransferase (Homo sapiens) (UniProt Q14353). Described as above. To be noted: activity change, negative = inhibition: at 57.3 µM (top of the series).
The target of test [10] is Nicotinamide N-methyltransferase (Homo sapiens) (UniProt P40261). Described as above. As to conditions: MTase-Glo luminescence, SAH detection, recombinant enzyme; measured here: NNMT max response; stronger effect = lower value.
Nicotinamide N-methyltransferase (Homo sapiens), sequence (P40261 whole entry, looked up): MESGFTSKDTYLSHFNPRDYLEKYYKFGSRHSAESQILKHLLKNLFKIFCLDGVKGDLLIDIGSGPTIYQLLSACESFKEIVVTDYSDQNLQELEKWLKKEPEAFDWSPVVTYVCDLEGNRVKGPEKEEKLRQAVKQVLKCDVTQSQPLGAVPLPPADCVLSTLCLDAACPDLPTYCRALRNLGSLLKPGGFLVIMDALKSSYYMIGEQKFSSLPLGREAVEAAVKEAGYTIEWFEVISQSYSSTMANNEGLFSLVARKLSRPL
The target in test [11] is Cytochrome P450 3A4 (Homo sapiens) (UniProt P08684). As to the kind of experiment: Cytochrome P450 family 3 subfamily A member 4 (CYP3A4) small molecule antagonists: luciferase qHTS assay (AID 1645841; active = well fitted curve in the direction sought with a large enough effect in the repeat runs; an effect the other way counts as inactive or inconclusive; note: nearly all actives have a fitted effect of over 45% in size; note: potency is the fitted concentration of half-maximal effect). In a few lines:
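P450-Glo CYP3A4 enzyme with proluciferin substrate preincubated 10 min with compound at room temperature, then NADPH regeneration 1 h. Luciferin detection reagent added for 20 min; luminescence recorded. Ketoconazole positive control.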

In test [12] the target is Calcium and integrin-binding protein 1 (Homo sapiens) (UniProt Q99828). Nature of the test: Confirmatory qHTS for Identification of Calcium Integrin Binding Protein 1 (CIB1) Competitor (AID 1508617). Note: % is set by controls: 0 for no effect and ±100 for the full control effect; nearly all actives have a fitted effect of over 65% in size. In outline:
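Compounds at up to 114 uM final met 1 uM GST-tagged CIB1 for 15 min at room temperature (HEPES pH 7.4, 5 mM CaCl2). FITC-labelled alphaIIb peptide, 100 nM, added; polarization read after 15 min more.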

Cytochrome P450 2C9 (Homo sapiens), sequence (P11712 whole entry, looked up): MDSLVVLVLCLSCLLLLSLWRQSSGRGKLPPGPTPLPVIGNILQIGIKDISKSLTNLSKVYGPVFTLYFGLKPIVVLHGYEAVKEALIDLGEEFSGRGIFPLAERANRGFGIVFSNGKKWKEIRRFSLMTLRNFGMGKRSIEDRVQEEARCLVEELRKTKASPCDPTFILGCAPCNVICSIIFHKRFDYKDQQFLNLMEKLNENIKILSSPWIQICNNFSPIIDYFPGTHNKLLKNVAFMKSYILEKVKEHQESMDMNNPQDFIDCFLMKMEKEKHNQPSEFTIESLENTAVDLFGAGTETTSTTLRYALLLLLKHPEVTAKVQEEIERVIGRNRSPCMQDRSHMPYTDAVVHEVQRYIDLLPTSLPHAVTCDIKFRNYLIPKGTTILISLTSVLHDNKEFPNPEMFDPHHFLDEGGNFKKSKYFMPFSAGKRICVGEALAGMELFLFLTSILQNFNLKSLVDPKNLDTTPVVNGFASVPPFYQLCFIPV
Cytochrome P450 2D6 (Homo sapiens), sequence (P10635 whole entry, looked up): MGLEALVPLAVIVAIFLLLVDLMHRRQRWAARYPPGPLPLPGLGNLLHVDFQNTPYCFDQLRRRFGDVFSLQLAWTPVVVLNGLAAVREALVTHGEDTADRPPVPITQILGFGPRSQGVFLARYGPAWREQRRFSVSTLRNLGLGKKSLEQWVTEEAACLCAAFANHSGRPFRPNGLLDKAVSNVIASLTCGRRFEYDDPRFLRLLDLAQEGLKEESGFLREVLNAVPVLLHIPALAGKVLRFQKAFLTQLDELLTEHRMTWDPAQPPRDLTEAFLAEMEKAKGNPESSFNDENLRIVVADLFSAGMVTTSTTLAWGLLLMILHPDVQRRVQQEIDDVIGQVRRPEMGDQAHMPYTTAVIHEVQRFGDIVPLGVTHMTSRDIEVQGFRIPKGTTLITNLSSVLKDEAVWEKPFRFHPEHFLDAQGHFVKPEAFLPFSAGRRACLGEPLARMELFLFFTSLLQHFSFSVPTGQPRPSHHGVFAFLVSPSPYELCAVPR
Calcium and integrin-binding protein 1 (Homo sapiens), sequence (Q99828 whole entry, looked up): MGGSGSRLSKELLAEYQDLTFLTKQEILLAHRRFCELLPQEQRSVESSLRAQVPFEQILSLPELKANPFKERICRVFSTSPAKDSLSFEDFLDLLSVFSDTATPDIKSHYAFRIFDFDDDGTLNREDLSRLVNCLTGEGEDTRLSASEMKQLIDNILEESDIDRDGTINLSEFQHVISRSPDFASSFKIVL
Cytochrome P450 3A4 (Homo sapiens), sequence (P08684 whole entry, looked up): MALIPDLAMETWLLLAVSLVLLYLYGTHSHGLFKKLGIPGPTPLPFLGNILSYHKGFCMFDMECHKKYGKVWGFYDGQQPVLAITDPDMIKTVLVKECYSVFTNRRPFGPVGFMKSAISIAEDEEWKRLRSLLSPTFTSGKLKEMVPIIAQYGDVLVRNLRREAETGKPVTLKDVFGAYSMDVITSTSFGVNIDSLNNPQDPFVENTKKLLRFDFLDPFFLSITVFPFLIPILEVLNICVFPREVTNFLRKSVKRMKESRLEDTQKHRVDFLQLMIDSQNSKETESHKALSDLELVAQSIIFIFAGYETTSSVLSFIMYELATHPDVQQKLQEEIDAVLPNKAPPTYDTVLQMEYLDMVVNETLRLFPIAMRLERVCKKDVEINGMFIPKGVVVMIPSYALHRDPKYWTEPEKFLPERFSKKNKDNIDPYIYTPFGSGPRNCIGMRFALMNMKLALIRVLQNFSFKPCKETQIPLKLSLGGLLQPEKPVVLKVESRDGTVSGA
Catechol O-methyltransferase (Homo sapiens), sequence (P21964 whole entry, looked up): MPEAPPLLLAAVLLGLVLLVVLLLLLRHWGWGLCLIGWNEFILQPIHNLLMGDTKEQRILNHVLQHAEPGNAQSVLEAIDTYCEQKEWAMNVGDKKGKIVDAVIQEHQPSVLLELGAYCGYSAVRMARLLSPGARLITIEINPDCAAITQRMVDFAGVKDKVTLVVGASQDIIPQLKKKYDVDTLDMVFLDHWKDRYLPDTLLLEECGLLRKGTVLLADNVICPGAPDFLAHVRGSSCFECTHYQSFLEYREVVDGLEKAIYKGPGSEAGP

On to `c1ccc2c(Oc3nc(Nc4ccc(N5CCOCC5)cc4)c4ncn(C5CCCCC5)c4n3)cccc2c1`, for which the Potency result in [1], in [2], in test [4], in test [6] and in test [7] was “inactive” in each case. Also, the outcome in test [3] is “inactive”. Also, the Potency in test [5] was 4.77 µM (active). Besides, the activity in test [8] was 0.484%; in test [10], -22.9%. In addition, the activity change, negative = inhibition in test [9] is -1.84%.

For `CCc1nc(-c2cccc(C)c2)c(-c2ccnc(NC(=O)c3ccccc3)c2)s1`, the Potency result in [1], in [2] and in test [4] was “inactive” each time. In addition, the outcome in test [3] was “inactive”. Moreover, the Potency in test [5] was 2.68 µM (active); in test [6] it was 20.5 µM (active); in test [7] it was 16.3 µM (active).

Turning to `COC[C@H](NC(=O)c1cnc(C)s1)C(=O)N[C@@H](COC)C(=O)N[C@@H](Cc1ccccc1)C(=O)[C@@]1(C)CO1`, the Potency in test [1] is 0.0523 µM (active); in test [11], 10.7 µM (active); in test [6], 0.132 µM (active); in test [7] it was 0.0833 µM (active). Moreover, the Potency result in test [2], in test [4] and in test [5] was “inactive” in each case. The outcome in test [3] was “inactive”.

As to `CN(CC(=O)N(Cc1ccc(C2CCCCC2)cc1)c1ccc(C(=O)O)c(O)c1)S(=O)(=O)c1c(F)c(F)c(F)c(F)c1F`, the Potency result in test [1] and in test [2] was “inactive” each time. In addition, the outcome in test [3] was “inactive”.

Turning to `COc1cc2ncnc(Nc3cccc(Br)c3)c2cc1OC`, in test [1], the Potency is 10.4 µM (active). Besides, the Potency result in test [2] is “inactive”. Besides, the outcome in [3] was “inactive”.

`O=C1NC(O)CCN1[C@@H]1O[C@H](CO)[C@H](O)[C@H]1O` (stereo partly specified): the Potency entry in test [1], in test [2], in [4], in test [11], in test [5] and in test [6] was “inactive” throughout. In addition, the Potency entry in test [7] was “inactive”. For the same molecule, in test [3], the outcome was “inactive”.

In the case of `CCCc1nc(C(C)(C)O)c(C(=O)O)n1Cc1ccc(-c2ccccc2-c2nn[nH]n2)cc1`, the Potency result in test [1], in test [2], in test [4], in [5], in [6] and in test [7] was “inactive” throughout. In addition, the outcome in test [3] was “inactive”.

In the case of `C[C@H](O)[C@@H]1C(=O)N2C(C(=O)O)=C(S[C@@H]3CN[C@H](CNS(N)(=O)=O)C3)[C@@H](C)[C@@H]12`, the Potency entry in test [1], in test [2], in [4], in test [6] and in test [7] was “inactive” each time. Further, in [3], the outcome is “inactive”.

On to `Nc1ccn(C[C@@H](CO)OCP(=O)(O)O)c(=O)n1`, for which, in test [1], the activity change, negative = inhibition is -9.6% [at 8.44 µM] (inactive). Also, the Potency entry in [2] is “inactive”.

For `O=C1c2cccc(O)c2C(=O)c2c(O)cc(CO)cc21`, the Potency entry in test [1], in test [12], in test [6] and in [7] was “inactive” in each case. Further, the outcome in test [3] was “inactive”.

Turning to `CC(C)Oc1ccc(C(=O)N[C@H](CNC(=O)CN(C)C)Cc2ccc(-c3cn4cccc([C@H](C)O)c4n3)cc2)cc1Cl`, the Potency result in [1] and in [2] was “inactive” throughout. Further, the outcome in test [3] was “inactive”. The Potency in [4] was 5.35 µM (active); in test [5] it was 10.7 µM (active); in test [6], 0.059 µM (active); in test [7], 0.059 µM (active).
